High-throughput results as filed in PubChem.
Compounds with a hit are over-represented: about 5.2% of the library has one in this group of screens.
HEK293 cAMP ctrl: raises cAMP in parental HEK293 cells, TSHR agonist counter-screen; parental HEK293 CNG cAMP sensor, membrane potential fluorescence; Potency, µM (series often up to 57.1 µM), inactives show at the highest dose activation, actives largely listed as activators; hit rate 2.5% among 73,000; also: potency is read from the fitted curve at half-maximal effect; % of control where 0% means no effect; nearly all actives have a fitted effect of over 55% in size
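Parental HEK 293 cells stably expressing a cAMP-gated CNG channel were loaded with membrane potential dye containing 100 uM RO 20-1724 for 60 min. Compound added for 30 min; depolarization read as fluorescence intensity at 590 nm.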
TSHR ag: agonists of human thyroid stimulating hormone receptor. P16473. HEK293-CNG-TSHR cells (CNG channel as cAMP sensor), membrane potential dye, cAMP. Potency, µM (series often up to 57.1 µM), for inactives: top-dose activation, actives largely listed as activators. hit rate 0.48% among 73,000. AID 926; active = well fitted activation curve with a large enough effect in the main read-out, with a control signal flat, not every such curve was filed as active; inconclusive = small, poorly fitted or top-dose-only effect, or a change in a side signal; inactive = no such curve, though single readings can be large or run the other way; % of control where 0% means no effect;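 also: the control signal comes from parental cells without the receptor; potency is read from the fitted curve at half-maximal effect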
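HEK 293 cells stably expressing TSHR and a cAMP-gated CNG channel; parental CNG-only cells as counterscreen. Cells preloaded 60 min with membrane potential dye plus 100 uM RO 20-1724, then compound 30 min; fluorescence read at 590 nm.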
Bst PK mod: modulators of Bacillus stearothermophilus pyruvate kinase. purified pyruvate kinase, luminescence ATP production; ribose 5-phosphate activator present at AC10. Potency, µM. hit rate 1.2% among 51,000. AID 361; in the data active = potency below about 11 µM; inconclusive = mostly about 12 µM to 25 µM;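 the screen sought inhibitors and activators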;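 also: potency is read from the fitted curve at half-maximal effect; scaled between full activation by ribose 5 phosphate and full inhibition by luteolin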
Luciferase inh: blocks Photinus pyralis firefly luciferase activity; P08659; purified firefly luciferase, luminescence, 8 min; Potency, µM (titrated, usually from 57.1 µM), inactives show at the highest dose activity change, negative = inhibition, most hits filed as inhibitors; hit rate 2.2% among 72,000; AID 411; also: potency is read from the fitted curve at half-maximal effect; % is scaled to controls: 0 for no effect and ±100 for the full control effect; nearly all actives have a fitted effect of over 40% in size
Target sequence (P08659 whole entry, looked up): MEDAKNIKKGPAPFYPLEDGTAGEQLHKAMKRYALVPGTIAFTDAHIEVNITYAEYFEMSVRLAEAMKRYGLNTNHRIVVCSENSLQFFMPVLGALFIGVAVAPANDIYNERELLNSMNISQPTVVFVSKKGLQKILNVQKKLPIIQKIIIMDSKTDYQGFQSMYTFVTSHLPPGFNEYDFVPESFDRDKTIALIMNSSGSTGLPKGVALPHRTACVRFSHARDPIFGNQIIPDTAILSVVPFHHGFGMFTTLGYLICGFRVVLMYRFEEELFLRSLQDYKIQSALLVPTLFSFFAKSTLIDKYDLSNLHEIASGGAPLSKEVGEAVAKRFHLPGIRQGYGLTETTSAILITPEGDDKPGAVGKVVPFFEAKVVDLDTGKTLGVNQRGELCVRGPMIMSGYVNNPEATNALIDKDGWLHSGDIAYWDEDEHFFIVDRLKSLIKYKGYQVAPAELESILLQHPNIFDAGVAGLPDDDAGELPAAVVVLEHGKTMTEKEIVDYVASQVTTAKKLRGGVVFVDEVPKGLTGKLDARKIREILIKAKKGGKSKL
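Titration-based qHTS; buffer 50 mM imidazole pH 7.2, 50 mM KCl, 7 mM MgCl2, 10 uM ATP, 0.01% Tween 20, 0.05% BSA; luciferase/luciferin detector mix added after compound; 8 min, ambient; luminescence.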
HEK293 cAMP cnt: TSHR-independent cAMP elevation, counter-screen; shares compounds with TSHR ag; parental HEK293 CNG biosensor, cAMP membrane potential fluorescence; activity change, negative = inhibition, % at 32.9 µM; 150 tested, under 10 active; AID 953
The depositor's hits bear a star; i = inactive; ? = inconclusive; · = no result given; [ ] = another dose, or the depositor's remark. Unless noted, calls follow the shape of the dose curve; as a rule, active = well fitted curve in the direction sought with a large enough effect; inconclusive = small, poorly fitted or top-dose-only effect, or another doubt; inactive = no such curve, though single readings can be large; an effect the other way counts as inactive or inconclusive.

SMILES	HEK293 cAMP ctrl	TSHR ag	Bst PK mod	Luciferase inh	others
CN1C(=O)N(C)C2(c3ccccc3)Nn3c(s/c(=C/c4ccco4)c3=O)=NC12c1ccccc1 (stereo unspecified)	4%	1.6µM*	>57	3%	HEK293 cAMP cnt=-1
Cc1ccc2c(c1)c1c(n2CC(O)Cn2nc(C)c(Br)c2C)C(=O)CCC1 (stereo unspecified)	11%	6%	>57	-4%
CC(C)OC(=O)CSc1nnc(-c2ccc(O)cc2)n1Cc1ccccc1	15%	·	·	25µM*
COc1ccc(N2CCN(Cc3nc(N)nc(N4CCCc5ccccc54)n3)CC2)cc1	1%	·	>57	3%
c1cn2c(NC3CCCC3)c(-c3ccc(N4CCOCC4)cc3)nc2cn1	-5%	-7%	·	2.5µM*
FC(F)(F)c1ccccc1-c1ccc2ncnc(NCc3cccs3)c2c1	10µM*	?	·	1%[2.29 µM]
CC12CCC(C(N)=O)(c3nc4ccccc4nc31)C2(C)C (stereo unspecified)	6%	-2%	>57	2%
CCOC(=O)c1sc(NC(=O)CSc2nnc(-c3ccco3)n2CC)c(C(=O)OCC)c1C	?	?	>57	-1%
CC1=CCC2C(=O)N(c3ccc(Br)cc3C)C(=O)C2C1 (stereo unspecified)	3%	25µM*	>57	-1%	HEK293 cAMP cnt=-2
CCOC(=O)N1CCC(NC(=O)c2ccc(CNS(=O)(=O)c3ccc(F)cc3)cc2)CC1	9%	25µM*	>57	1%	HEK293 cAMP cnt=8
COc1ccc2nc(/N=C\N(C)C)sc2c1	14%	3%	·	?
Cc1ccc(S(=O)(=O)N2CCC(C(=O)NCCCN3CCCCCC3)CC2)cc1	-1%	4µM*	10*	-1%	HEK293 cAMP cnt=-4
Cc1[nH]c2ccccc2c1CC(=O)O	1%	0%	>57	-1%
O=C1CC(c2ccccc2)CN1Cc1ccccc1 (stereo unspecified)	23%	·	·	0%
COc1ccc(C(CC(=O)O)NC(=O)COc2ccccc2)cc1OC (stereo unspecified)	4%	0%	>57	1%
N#Cc1cc2c(nc1SCc1cccnc1)CCCCC2	10µM*	?	>57	1%
Oc1ccccc1Cn1c(-c2ccccc2O)nc2ccccc21	-13%	10µM*	>57	1%	HEK293 cAMP cnt=-15
COc1cccc(-n2c(SCC(=O)O)nnc2-c2cccnc2)c1	-6%	-4%	>57	1%
CN(C)c1oc(-c2ccc(OCc3ccccc3)cc2)nc1C#N	11%	4%	2.8*	2%
COc1cc(OC)cc(OCC(O)Cn2ccnc2)c1 (stereo unspecified)	11%	-1%	>57	1%
CC(C)(C)NC(=O)CSc1nsc(SCC(=O)NC(C)(C)C)c1C#N	·	·	>26	2%[25.5 µM]
CCOC(=O)c1sc2ncn(/N=C/c3ccccn3)c(=O)c2c1C	1%	2%	·	1%
COc1cccc(NC(=O)c2ccccc2-c2nc(-c3ccc(F)cc3)no2)c1	32µM*	?	>57	1%
Cc1cccc(OCC(=O)OCC(=O)c2c(N)n(C)c(=O)n(C)c2=O)c1	0%	13µM*	>57	-7%	HEK293 cAMP cnt=4
O=C(Nc1cccnc1)c1cc(-c2cccs2)on1	-1%	-3%	>57	-16%
SMILES	HEK293 cAMP ctrl	TSHR ag	Bst PK mod	Luciferase inh	others
CC1(C)CC(=O)C2=C(C1)OC(N)=C(C#N)C2CCc1ccccc1 (stereo unspecified)	28%	20µM*	>57	-4%	HEK293 cAMP cnt=14
COC(=O)c1cc(NC2c3ccccc3C(=O)N2c2cccnc2)cc(C(=O)OC)c1 (stereo unspecified)	15%	16µM*	·	-2%	HEK293 cAMP cnt=18
Cc1ccc(CCNC(=O)c2coc3nc4ccccc4nc23)cc1	20µM*	?	>57	1%
O=C(CCNc1ccccc1)c1ccc2c(c1)OCO2	?	?	·	16µM*
COC(=O)c1ccc(OCC2c3cc(OC)c(OC)cc3CCN2C(=O)c2ccco2)cc1 (stereo unspecified)	28%	32µM*	>57	4%
O=C(NCc1ccco1)c1cc(-c2ccccc2)c(N2CCOCC2)s1	0%	-7%	>57	-3%	HEK293 cAMP cnt=-62[25.6 µM]
Cc1c(-c2nc(N)nc(Nc3ccccc3F)n2)oc2ccccc12	15%	24%	·	13µM*
Cc1ccc(CSc2nnc(-c3ccccn3)n2C)cc1	6%	19%	>57	-2%
COCCN(C(=O)Cn1nnc2ccccc21)C(C(=O)NC1CCCC1)c1cccc(OC)c1OC (stereo unspecified)	20µM*	?	>57	1%
CCc1nc(C)cn1S(=O)(=O)c1ccc(Cl)c(Cl)c1Cl	25µM*	?	·	-3%
CC(=O)N1CCc2cc(NC(=O)c3ccc(C)cc3)ccc21	7%	2%	?	6.3µM*
CCCC(=O)N(C)c1nnc(-c2ccc(OC)cc2)s1	28%	4%	i	16µM*
CCCCC(=O)Nc1cccc(-c2cn3ccsc3n2)c1	3%	-2%	i	13µM*
COC(=O)COc1cccc(-n2cnnn2)c1	4%	-7%	>57	-3%
Fc1ccccc1CSc1nnc(-c2cccs2)o1	?	?	>57	-12%
COC(=O)c1c(NC(=O)CN2CCN(Cc3ccc4c(c3)OCO4)CC2)sc(C)c1C	1.6µM*	?	>57	2%
Cc1nc2cnc(N(C)C)nc2n(CCc2ccccc2)c1=O	16µM*	?	·	0%[11.4 µM]
Cc1cc(Cl)c(S(=O)(=O)Nc2ccc3c(c2)OCO3)cc1OCC(N)=O	20%	13µM*	>57	2%	HEK293 cAMP cnt=-8
COC(=O)C1=C(C)OC(N)=C(C#N)C1c1c(C)nn(-c2ccccc2)c1Cl (stereo unspecified)	15%	6.3µM*	>57	-1%	HEK293 cAMP cnt=6
CCN(CC)S(=O)(=O)c1ccc(Cl)c(C(=O)NC2CCCC2)c1	51%	·	·	3%	HEK293 cAMP cnt=?
Cc1noc(/C=C/c2ccco2)c1S(=O)(=O)N1CCC(C(=O)NCc2ccco2)CC1	12%	32µM*	>57	-1%	HEK293 cAMP cnt=18
COc1cccc(N2CCN(S(=O)(=O)c3ccc4nc(-c5ccccc5)[nH]c4c3)CC2)c1	?	?	>57	1%
O=C(O)CCC(=O)c1ccc2ccc3cccc4ccc1c2c34	8%[11.4 µM]	2%[11.4 µM]	·	3%[11.4 µM]
COc1ccc(C(=O)N2c3cc4c(cc3C(C)=CC2(C)C)OCO4)cc1	19%	16µM*	>57	0%
CCc1c2c(nc3ccccc13)OC(C)C2 (stereo unspecified)	9%	25%	·	·
SMILES	HEK293 cAMP ctrl	TSHR ag	Bst PK mod	Luciferase inh	others
CCc1nnc(NC(=O)CSc2nc3c(cc2C#N)CCCC3)s1	9%	·	·	?
O=c1c(-c2ccccc2)nc2cncnc2n1Cc1ccc(F)cc1	-14%	-29%	·	1%[11.4 µM]
O=C1C=C(NCc2ccccc2)C2(CCCCC2)O1	22%[11.4 µM]	·	·	0%	HEK293 cAMP cnt=17[25.6 µM]
CC1=C(C(=O)OCc2ccc3c(c2)OCO3)C(c2ccc(Cl)cc2)NC(=O)N1 (stereo unspecified)	18%	32µM*	·	1%
O=C(Nc1ccccc1)Nc1ccccn1	4%	-5%	·	-25%
Nc1nc2ccccc2n1CCN1CCCC1	11%	11%	>57	6%
O=C(Cc1ccc(S(=O)(=O)N2CCCC2)s1)Nc1nc2c(s1)CCCC2	18%	-3%	>57	-1%
CC(C)c1nnc(NC(=O)CCC(=O)NCc2ccc3c(c2)OCO3)s1	-6%	3%	>57	3%	HEK293 cAMP cnt=15[25.6 µM]
Nc1nc(C(=O)N2CCOCC2)nn1S(=O)(=O)c1ccccc1	1%	-1%	>57	0%
